{
  "source": "PubChem BioAssay (EPA / NIEHS)",
  "note": "Calls of active or inactive are those of the source. How the source made its calls: active means hit-call score of the fitted dose curve at least 0.9, where 1 is the maximum; inactive means score below 0.9. Starred links: 1 amine or outer side, 2 acyl side, 3 side chain; linkers in the order of their positions; H or OH if unused. Positions of bridges follow the written chain, without caps; N, C: chain ends. Non-standard residues stand in square brackets, D forms with d. Residues, ends and D or L forms follow the SMILES beside them. Adda = CO[C@@H](Cc1ccccc1)[C@@H](C)/C=C(C)/C=C/[C@H](N[*:1])[C@H](C)C(=O)[*:2]; dAsp(3S-Me) = C[C@H](C(=O)[*:3])[C@@H](N[*:1])C(=O)[*:2]; d(γGlu) = O=C(O)[C@@H](CCC(=O)[*:2])N[*:1]; NMeDha = C=C(NC)C(=O)O",
  "data": [
    {"test": "CCTE_Harrill_HTTr_Viability_MCF7: CCTE's 6-hour Cell Viability Assessment for the High-Throughput Transcriptomics (HTTr) Platform, in MCF-7 cells cultured in DMEM + 10% fetal bovine serum, Harrill Lab (AID 2284010)", "description": "This is a cell-based assay that evaluates cell viability using high content imaging to evaluate membrane integrity using propidium iodide dye exclusion in a 384 well format.One of seven assay components measured from the CCTE_Harrill_HTTr_Viability assay. This was part of a full screening experiment. This is a cell-based assay that evaluates cell viability in MCF-7 cells cultured in DMEM + 10% fetal bovine serum. High content imaging is used to evaluate membrane integrity using propidium iodide dye exclusion. Measurements are taken at 6 hours after chemical dosing in 384-well format.The assay component endpoint CCTE_Harrill_HTTr_Viability_MCF7 was analyzed with bidirectional fitting relation to DMSO as the negative control and baseline of activity. Using a type of viability reporter, gain-of-signal activity can be used to evaluate membrane integrity using propidium iodide dye exclusion to understand changes in cytotoxicity. To generalize the intended target to other relatable targets, this assay endpoint is annotated to cell cycle, where the subfamily is cytotoxicity.\nChemicals were tested in MCF7 cells in an eight point dilution series with a six hour exposure duration.", "values": [
      {"compound": "CC(C)[C@@H](C(=O)O[C@@H](C#N)c1cccc(Oc2ccccc2)c1)c1ccc(Cl)cc1", "outcome": "inactive"},
      {"compound": "CCOC(=O)NC(=S)Nc1ccccc1NC(=S)NC(=O)OCC", "outcome": "inactive"},
      {"compound": "Cc1ccc(N(SC(F)(Cl)Cl)S(=O)(=O)N(C)C)cc1", "outcome": "inactive"},
      {"compound": "CCOP(=O)(O)OCC", "outcome": "inactive"},
      {"compound": "[N-]=[N+]=CC(=O)OC[C@H](N)C(=O)O", "outcome": "inactive"},
      {"compound": "CCCN(CC1CC1)c1c([N+](=O)[O-])cc(C(F)(F)F)cc1[N+](=O)[O-]", "outcome": "inactive"},
      {"compound": "CNC(=N[N+](=O)[O-])NCC1CCOC1", "note": "(stereo not given)", "outcome": "inactive"},
      {"compound": "BrC(Br)Br", "outcome": "inactive"},
      {"compound": "CNC(=O)Oc1cccc(C(C)C)c1", "outcome": "inactive"},
      {"compound": "Cc1cc(N)ccc1N", "outcome": "inactive"},
      {"compound": "ClC=C(Cl)CCl", "outcome": "inactive"},
      {"compound": "COP(=S)(OC)SCC(=O)N(C)C=O", "outcome": "inactive"},
      {"compound": "CCOC(=O)N(C)N=O", "outcome": "inactive"},
      {"compound": "Cl", "outcome": "inactive"},
      {"compound": "N#Cc1sc2c(=O)c3ccccc3c(=O)c=2sc1C#N", "AC50": "11.1 µM (active)"},
      {"compound": "O=P1(NCCCl)OCCCN1CCCl", "note": "(stereo not given)", "outcome": "inactive"},
      {"compound": "CCc1cccc(C)c1N(C(=O)CCl)[C@@H](C)COC", "outcome": "inactive"},
      {"compound": "Cc1ccc2cc(C)ccc2c1", "outcome": "inactive"},
      {"compound": "Oc1cc(Cl)ccc1Cl", "outcome": "inactive"},
      {"compound": "O=[N+]([O-])c1ccccc1Cl", "outcome": "inactive"},
      {"compound": "CCCCC(CC)COC(=O)c1cc(Br)c(Br)c(Br)c1Br", "note": "(stereo not given)", "outcome": "inactive"},
      {"compound": "CCC[N+](=O)[O-]", "outcome": "inactive"},
      {"compound": "N#Cc1cc(I)c(O)c(I)c1", "outcome": "inactive"},
      {"compound": "CCCOC(=O)c1ccccc1C(=O)OCCC", "outcome": "inactive"},
      {"compound": "Oc1ccc(Cl)cc1", "outcome": "inactive"},
      {"compound": "Oc1ccc(C2(c3ccc(O)cc3)CCCCC2)cc1", "outcome": "inactive"},
      {"compound": "FC(F)(F)c1ccc(OCCCOc2c(Cl)cc(OCC=C(Cl)Cl)cc2Cl)nc1", "outcome": "inactive"},
      {"compound": "OC(Cn1cncn1)(c1ccc(F)cc1)c1ccccc1F", "note": "(stereo not given)", "outcome": "inactive"},
      {"compound": "CN(C)CCC#N", "outcome": "inactive"},
      {"compound": "C=C1C(=O)N[C@H](C)C(=O)N[C@H](CC(C)C)C(=O)N[C@@H](C(=O)O)[C@H](C)C(=O)N[C@@H](CCCN=C(N)N)C(=O)N[C@@H](/C=C/C(C)=C/[C@H](C)[C@H](Cc2ccccc2)OC)[C@H](C)C(=O)N[C@@H](C(=O)O)CCC(=O)N1C", "note": "(R[Adda][d(γGlu)][NMeDha][dA][dL][dAsp(3S-Me)]-OH; lactam N-7)", "outcome": "inactive"},
      {"compound": "O=C(O)CCCOC(=O)c1ccccc1C(=O)O", "outcome": "inactive"},
      {"compound": "CC(C)(O)C#N", "outcome": "inactive"},
      {"compound": "O=C=Nc1ccccc1", "outcome": "inactive"},
      {"compound": "II", "outcome": "inactive"},
      {"compound": "CCOC(=O)COc1ccc(Cl)cc1Cl", "outcome": "inactive"},
      {"compound": "Clc1c(Cl)c(Cl)c2c(c1Cl)Oc1c(Cl)c(Cl)c(Cl)c(Cl)c1O2", "outcome": "inactive"},
      {"compound": "[O-][Cl+3]([O-])([O-])O", "outcome": "inactive"},
      {"compound": "C[N+](C)(C)CC(=O)O", "outcome": "inactive"},
      {"compound": "N#CCCCCC#N", "outcome": "inactive"},
      {"compound": "O=C(CCl)c1ccccc1", "outcome": "inactive"}
    ]}
  ]
}
